{
  "source": "PubChem BioAssay (NCATS)",
  "note": "Inconclusive results are not listed. Active and inactive are the calls of the source. Calls follow the shape of the dose curve; as a rule, active = well fitted inhibition curve with a large enough effect; inconclusive = small, poorly fitted or top-dose-only effect; inactive = flat fitted curve, though single readings scatter. Potency is read from the fitted curve at half-maximal effect.",
  "data": [
    {"test": "qHTS for differential inhibitors of proliferation of Plasmodium falciparum line Dd2 (AID 1882); also: nearly all actives have a fitted effect of over 65% in size", "conditions": "Potency: Plasmodium falciparum Dd2 proliferation inhibition; series mostly up to 28.7 µM; activity change, negative = inhibition: at the top concentration", "source_text": "NIH Molecular Libraries Probe Production Network [MLPCN]\nNIH National Institute of Allergy and Infectious Diseases [NIAID]\nNIH Chemical Genomics Center [NCGC]\nAssay Provider: Xinzhuan Su, NIAID\nPlasmodium falciparum is a virulent malarial parasite that kills 1-2 million people worldwide each year. Transmitted by mosquitoes, the sporozoite form of the parasite enters the blood stream to infect hepatocytes, where they become merozoites that infect red blood cells (erythrocytes). Within erythrocytes, merozoites begin a […] cycle of growth and division, after which the parasite is released to infect new red blood cells. Gametocytes, which form within erythrocytes as well, circulate in the bloodstream and are ingested by the mosquito, thereby completing the life cycle. To profile malarial isolates for differential chemical responses and to identify inhibitors of malarial growth, an assay that measures P. falciparum growth and replication within erythrocytes was employed. This assay uses a DNA binding fluorescent dye (SYBR Green) to detect parasite DNA following cell lysis. Because mature erythrocytes lack DNA, only Plasmodium-derived DNA is detected. The P. falciparum line Dd2, derived from a malarial isolate from […], was used.\nNCGC Assay Protocol Summary:\nThe SYBR Green viability assay was adapted from a method described previously (Plouffe et al., 2008). For screening 3 ul culture medium was dispensed into 1536 well black clear bottom plates (Aurora Biotechnologies) using a Multidrop Combi (Thermo Fisher Scientific Inc.), 23 nL compounds in DMSO were added by a pin tool (Kalypsys), and 5 ul of erythrocytes infected with P. falciparum line Dd2 (0.3% parasitemia, 2.5% hematocrit final concentration) were added. The plates were incubated at 37 C in a humidified incubator in 5% CO2 for 72 h, and 2 ul lysis buffer (20 mM Tris HCl, 10 mM EDTA, […]% saponin, 1.6% triton X, 10X SYBR Green I supplied as 10,000X […] by Invitrogen) was added to each well. The plates were mixed for 25 sec with gentle shaking and incubated overnight at room temperature in the dark. The following morning, fluorescence intensity at 485(14) nm excitation and 535(25) nm emission wavelengths was measured on an EnVision (Perkin Elmer) plate reader. Plate reads were normalized relative to the control inhibitor (0.29 uM artemisinin) and vehicle (DMSO) wells present on each plate and then corrected by an algorithm using vehicle-only control plates at the beginning and end of the compound plate stack.\nPlouffe D, Brinker A, McNamara C, Henson K, Kato N, Kuhen K, Nagle A, Adrian F, Matzen JT, Anderson P, Nam TG, Gray NS, Chatterjee A, Janes J, Yan SF, Trager R, Caldwell JS, Schultz PG, Zhou Y, Winzeler EA. […] Proc Natl Acad Sci U S A. 2008, 105(26), pp 9059-64.", "values": [
      {"smiles": "O=C(O)CCC(=O)N1CCCC1C(=O)O", "note": "(stereo not given)", "activity change, negative = inhibition": "1.8% (inactive)"},
      {"smiles": "O=C(O)C1=CCCNC1", "activity change, negative = inhibition": "13.4% (inactive)"},
      {"smiles": "Cc1cccc(C)c1OCC(N)C(C)C", "note": "(stereo not given)", "Potency": "4.47 µM (active)"},
      {"smiles": "O=[N+]([O-])c1cccc2c(Br)[nH]nc12", "activity change, negative = inhibition": "-4.8% (inactive)"},
      {"smiles": "Nc1nc2[nH]c(=O)cnc2c(=O)[nH]1", "activity change, negative = inhibition": "4.71% (inactive)"},
      {"smiles": "CC(C)C[C@H](NC(=O)C1OC1C(=O)O)C(=O)NCCCCN=C(N)N", "note": "(stereo not given in full)", "Potency": "6.31 µM (active)"},
      {"smiles": "NC(=Nc1ccccc1)NC(=O)c1nc(Cl)c(N)nc1N", "activity change, negative = inhibition": "-0.328% (inactive)"},
      {"smiles": "N=S(=O)(O)Cc1noc2ccccc12", "activity change, negative = inhibition": "0.831% (inactive)"},
      {"smiles": "CC[N+](CC)(CC)CC(=O)Nc1c(C)cccc1C", "activity change, negative = inhibition": "1.64% (inactive)"},
      {"smiles": "Nc1ncnc2c1c(-c1ccc(Oc3ccccc3)cc1)cn2C1CCCC1", "Potency": "7.94 µM (active)"},
      {"smiles": "O=C(c1ccc2c(c1)OCCO2)N1CCCCC1", "activity change, negative = inhibition": "-0.632% (inactive)"},
      {"smiles": "NS(=O)(=O)c1cccc2c1c([N+](=O)[O-])cc1nc(O)c(O)nc12", "activity change, negative = inhibition": "-5.85% (inactive)"},
      {"smiles": "CCOC(=O)C12CC1/C(=N/O)c1ccccc1O2", "note": "(stereo not given)", "activity change, negative = inhibition": "-2.11% (inactive)"},
      {"smiles": "O=C(O)c1cccnc1C(=O)O", "activity change, negative = inhibition": "-2.35% (inactive)"},
      {"smiles": "O=c1cc(-c2ccccc2)[nH]c2nc(Cl)ccc12", "activity change, negative = inhibition": "-1.76% (inactive)"},
      {"smiles": "O=c1[nH]c(=O)c2nc3ccccc3nc2[nH]1", "activity change, negative = inhibition": "-25.9% (inactive)"},
      {"smiles": "NC(C(=O)N[C@@H]1C(=O)N2C(C(=O)O)=C(Cl)CS[C@H]12)c1ccccc1", "note": "(stereo not given in full)", "activity change, negative = inhibition": "-1.11% (inactive)"},
      {"smiles": "Cc1nc(N=Nc2ccc(C(=O)O)cc2)c(COP(=O)(O)O)c(C=O)c1O", "activity change, negative = inhibition": "-1.1% (inactive)"},
      {"smiles": "CC(=O)NNC(=O)N1Cc2ccccc2Oc2ccc(Cl)cc21", "activity change, negative = inhibition": "-0.559% (inactive)"},
      {"smiles": "COc1ccc(NC(=O)c2ccc(-c3ccc(-c4noc(C)n4)cc3C)cc2)cc1N1CCN(C)CC1", "Potency": "5.62 µM (active)"},
      {"smiles": "Oc1ccc(Cn2cc[nH]c2=S)cc1", "activity change, negative = inhibition": "-16% (inactive)"},
      {"smiles": "Cn1cc(C(F)(F)F)nc1-c1ccc(OCC(O)CNCCOc2ccc(O)c(C(N)=O)c2)cc1", "note": "(stereo not given)", "activity change, negative = inhibition": "-16.8% (inactive)"},
      {"smiles": "CC(C)NCC(O)COc1ccc(CC(N)=O)cc1", "note": "(stereo not given)", "activity change, negative = inhibition": "0.0589% (inactive)"},
      {"smiles": "C#CCn1c(=O)c2c(ncn2C)n(C)c1=O", "activity change, negative = inhibition": "4.46% (inactive)"},
      {"smiles": "COc1cc(CNC(=O)CCCCCCC(C)C)ccc1O", "activity change, negative = inhibition": "3.7% (inactive)"},
      {"smiles": "O=c1[nH]ccc2c(O)cccc12", "activity change, negative = inhibition": "-5.05% (inactive)"},
      {"smiles": "CC(C)(C)c1cc(/C=C(\\C#N)C(N)=S)cc(C(C)(C)C)c1O", "Potency": "8.91 µM (active)"},
      {"smiles": "O=C(O)C1CCCNC1", "note": "(stereo not given)", "activity change, negative = inhibition": "0.541% (inactive)"},
      {"smiles": "CC(N)=O", "activity change, negative = inhibition": "8.45% (inactive)"},
      {"smiles": "Nc1ccc2c3c(cccc13)C(=O)NC2=O", "activity change, negative = inhibition": "-1.06% (inactive)"},
      {"smiles": "Cc1nc(N=Nc2ccc(S(=O)(=O)O)cc2S(=O)(=O)O)c(COP(=O)(O)O)c(C=O)c1O", "activity change, negative = inhibition": "0.249% (inactive)"},
      {"smiles": "CC(N)=NCCCC[C@@H](N)C(=O)O", "activity change, negative = inhibition": "2.2% (inactive)"},
      {"smiles": "Nc1ccc(CCNc2ncnc3c2ncn3C2OC(CO)C(O)C2O)cc1", "note": "(stereo not given)", "activity change, negative = inhibition": "-10.2% (inactive)"},
      {"smiles": "O=c1[nH]c2ccccc2c2ccccc12", "activity change, negative = inhibition": "-14.4% (inactive)"},
      {"smiles": "OCC1NCC(O)C(O)C1O", "note": "(stereo not given)", "activity change, negative = inhibition": "5.09% (inactive)"},
      {"smiles": "N[C@H]1CONC1=O", "activity change, negative = inhibition": "-1.29% (inactive)"},
      {"smiles": "COCc1nc2c([nH]1)c(=O)n(C)c(=O)n2CC(C)C", "activity change, negative = inhibition": "2.28% (inactive)"},
      {"smiles": "C=CC1(C)CC(=O)C2(O)C(C)(O1)C(OC(C)=O)C(O)C1C(C)(C)CCC(O)C12C", "note": "(stereo not given)", "activity change, negative = inhibition": "-14.6% (inactive)"},
      {"smiles": "CCCn1c(=O)c2c(ncn2C)n(CCC)c1=O", "activity change, negative = inhibition": "-6.1% (inactive)"},
      {"smiles": "O=C(O)/C=C/c1ccc(O)c(O)c1", "activity change, negative = inhibition": "-0.906% (inactive)"}
    ]}
  ]
}
